Test results from ChEMBL document CHEMBL3433997, “St. Jude Leishmania screening dataset” (2016).

molecular target: Glucose transporter (Leishmania mexicana) (UniProt O61059); experiment: ST_JUDE_LEISH: Cytotoxicity at 2uM final concentration against transgenic Leishmania Mexicana promastigotes LmGT2 that are glucose transport deficient and complemented with the L. Mexicana glucose transporter 2. Activity is measured by DNA content using SYBR green in vitro; type: functional

Row | SMILES | inhibition
1 | Cc1nnc2c(NC(=O)NC3CCCC3)cc3cc(-c4ccc(CN(C)C)cc4)ccc3n12 | 0.22%
2 | COc1ccc2ncc(F)c(CCN3CC(O)C(CNCc4ccc5ccccc5c4)C3)c2n1 (stereo not given) | 6.63%
3 | CC1CCN(CC[C@H]2CCCN2S(=O)(=O)c2cccc(NC(=O)c3ccc(-c4ccc(Cl)cc4)o3)c2)CC1 | -0.14%
4 | O=C(Nc1ccc(N2CCN(Cc3cccc(F)c3)CC2)cc1)c1cccs1 | 4.59%
5 | Cc1cc(N/N=C/c2ccc([N+](=O)[O-])cc2)c2ccc(F)cc2n1 | -1.86%
6 | O=C(/C=C/c1ccc(Cl)c(Cl)c1)N1CCN(C(=O)Nc2cccc(C(F)(F)F)c2)CC1 | 2.79%
7 | FC(F)(F)c1ccc2[nH]c(-c3ccc(-c4ccc(CN5CCN(c6ccncc6)CC5)cc4)s3)nc2c1 | -2.12%
8 | CS(=O)(=O)c1ccc(CNCc2ccc(-c3cccc(-c4nc5cc(C(F)(F)F)ccc5[nH]4)c3)cc2)cc1 | 1.5%
9 | COc1ccc2nccc([C@@H](O)CN3C4CCC3CC(NCc3ccc5c(n3)NC(=O)CS5)C4)c2n1 (stereo not given in full) | -2.06%
10 | Cc1ccccc1CCNC(=O)c1ccc(N2CCN(c3ccncc3)CC2)nc1 | 0.46%
11 | Cc1cccc2nc(-c3ccc(-c4ccc(NC(=O)Nc5ccsc5)cc4)cc3)[nH]c12 | -0.35%
12 | COc1ccc(-c2cccc(NC(=O)c3ccc(C#N)cc3)c2)cc1CN1CCCN(C)CC1 | 0.9%
13 | COc1ccc(-c2cccc(NC(=O)c3cccc(Cl)c3)c2)cc1CN1CCC(O)CC1 | 5.34%
14 | Cc1nc2nc(N)nc(N)c2c(C)c1Cc1cccc(F)c1 | 0.65%
15 | Cc1[nH]n(-c2cccc(C(F)(F)F)c2)c(=O)c1-c1ccc(Cl)cc1 | 5.69%
16 | COc1cc2nc(N3CCC(CNC(=O)c4ccc(-c5ccc(C(=O)N(C)C)cc5C)cc4)CC3)nc(N3CCN(C)CC3)c2cc1OC | 1.23%
17 | Cc1ccccc1CNC(=O)Nc1cccc(-c2csc(NC(=N)N)n2)c1 | 4.51%
18 | CCN(CCCN1CCCCC1)c1cc(C)nc(Nc2cccc(OC(F)(F)F)c2)n1 | 2.65%
19 | Cc1cccc(CN2CCCN(Cc3cccc(C(=O)Nc4ccc(C(C)(C)C)cc4)c3)CC2)c1 | 1.26%
20 | CC(=O)c1ccc2c(c1)CCN(CCC1CCC(NC(=O)c3cc4ccccc4[nH]3)CC1)CC2 (stereo not given) | 3.71%

Row | SMILES | inhibition
21 | O=C(Nc1ccsc1)Nc1cccc(-c2cccc(-c3nc4ccccc4[nH]3)c2)c1 | 4.27%
22 | CC1CCCC(C)N1C[C@@H](O)CNS(=O)(=O)c1cccc(C(F)(F)F)c1 (stereo not given in full) | -0.01%
23 | Cc1cccn2c(=O)c3cc(C(=O)NCCc4ccccc4)c(=N)n(CCCOC(C)C)c3nc12 | 2.98%
24 | O=C(Nc1nc(-c2ccccn2)cc2ccccc12)c1cccc(Cl)c1 | 8.17%
25 | O=c1cc(NCCCNCc2scc3c(Cl)cc(C(F)(F)F)nc23)[nH]c2ccccc12 | 3.05%
26 | O=C(COc1ccccc1)NC1CCN(c2ccnc3cc(Cl)ccc23)C1 (stereo not given) | 1.75%
27 | COCCNCc1cccc(-c2ccccc2CN(C(=O)c2ccc3c(c2)OCO3)c2ccc(OC)cc2)c1 | 3.25%
28 | O=C(N[C@@H](Cc1ccccc1)C(=O)NC1CCCCC1)c1ccc(O)c(-c2ccc(Cl)c(Cl)c2)c1 | -0.73%
29 | COc1ccc2[nH]ccc(=NN=Cc3ccccc3Cl)c2c1 | 2.03%
30 | Cc1cc(-c2nc3ccc(C(=O)NCc4ccccc4)cc3n2C2CCN(C(=O)c3ccc(-c4ccccc4)cc3)CC2)ccn1 | 1.94%
31 | CCC[C@@H]1CCN[C@H]([C@H](O)c2ccnc3ccc(OC)cc23)C1 | 4.53%
32 | CC(=O)N1CCC(C(=O)Nc2ccc(-c3cccc(-c4nc5cc(C(F)(F)F)ccc5[nH]4)c3)cc2)CC1 | 1.24%
33 | COC(=O)c1ccccc1N1CCN(CCCCNC(=O)c2ccc(NC(=O)c3cc(Cl)cc(Cl)c3)cc2)CC1 | 3.09%
34 | CN1CCN(c2ccnc3ccc(NC(=O)Nc4ccc(Cl)c(Cl)c4)cc23)CC1 | 6.56%
35 | CN1CCC(C(=O)Nc2cccc(-c3ccc(-c4nc5cc(C(F)(F)F)ccc5[nH]4)cc3)c2)CC1 | 3.82%
36 | NC1CCN(Cc2cccc(-c3ccc(-c4nc5ccccc5[nH]4)s3)c2)C1 (stereo not given) | 4.58%
37 | CCCOc1cc(OCCC)cc(-c2cc(=O)c3ccccc3[nH]2)c1 | 3.56%
38 | COc1cccc2[nH]c(NCCCNCc3cc(Br)cc(Br)c3)nc12 | 2.63%
39 | COc1ccc(-c2ccc(NC(=O)c3ccc(F)cc3)cc2)cc1CNC(C)C | 4.68%
40 | CC(C)CN(C)c1ncnc2c1nc(-c1cncc(C#N)c1)n2CCNCc1ccccc1 | 4.39%
